The list is not random: actives were taken first. Their share in the collection is about 6.5%.
Marburg entry inh – Marburg virus entry inhibition; Marburg virus pseudotyped entry inhibition, cell reporter; Potency, µM (top dose mostly 37.8 µM), inactives show at the top dose activity change, negative = inhibition, most hits filed as inhibitors; 300,000 tested, 1.8% active; calls by dose curve; tested in HEK293 cells; note: potency is the fitted concentration of half-maximal effect
FMDV inh – antivirals against foot and mouth disease virus. FMDV antiviral cell-based qHTS. Potency, µM (titrated, usually from 57.9 µM), for inactives: top-dose activity change, negative = inhibition, usual class: inhibitors. 410,000 tested, 1.2% active. AID 1159524; calls by dose curve; tested in HEK293T cells; note: read-out not given here; potency is the fitted concentration of half-maximal effect; nearly all actives have a fitted effect of over 45% in size
Vaccinia mCherry – vaccinia inhibition (mCherry reporter). Potency, µM (titrated, usually from 36.5 µM), for the others: top-dose activity change, negative = inhibition, actives largely listed as inhibitors. Vaccinia virus mCherry reporter infection, fluorescence. 310,000 tested, 0.63% active; calls by dose curve; tested in A549 cells; note: potency is the fitted concentration of half-maximal effect; nearly all actives have a fitted effect of over 35% in size
HCMV inh – inhibitors of human cytomegalovirus. 410,000 tested, 4.5% active. AID 1259415. HFF cells, HCMV-luciferase reporter, 72 h; stronger effect = lower value. activity change, negative = inhibition, % at 57.5 µM; in the data active = activity change below about -60%; inconclusive = no clear call, values can overlap the other calls; inactive = above about -39%
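Two-dose cell screen: HFF monolayers treated with compounds and infected with luciferase-expressing HCMV at 1 PFU/cell, 72 h at 37C, then lysed for luciferase measurement.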
Vaccinia Venus – vaccinia inhibition (Venus reporter); Vaccinia virus Venus reporter expression, fluorescence; Potency, µM (highest dose often 36.5 µM), without a hit: at the highest dose activity change, negative = inhibition, hits mostly inhibitors; 330,000 tested, 0.46% active; AID 720580; calls by dose curve; tested in A549 cells; note: potency is the fitted concentration of half-maximal effect; nearly all actives have a fitted effect of over 30% in size
LASV entry inh – inhibitors of Lassa virus binding or cell entry. AID 540256. 300,000 tested, 1.2% active. Potency, µM (doses to about 37.9 µM), inactives show at the top dose activity change, negative = inhibition, usual class: inhibitors. Lassa virus pseudotype entry inhibition, cell reporter; calls by dose curve; tested in HEK293 cells; note: potency is the fitted concentration of half-maximal effect; nearly all actives have a fitted effect of over 50% in size
* hit, by the source's call; i = inactive; u = inconclusive; x = no result given; ! = not confirmed by another sample; [ ] = dose if it differs, or a comment. % is set by controls: 0 for no effect and ±100 for the full control effect.

SMILES | Marburg entry inh | FMDV inh | Vaccinia mCherry | HCMV inh | Vaccinia Venus | LASV entry inh
COC(=O)c1ccccc1NC(=O)Cn1c(=O)n(CCCC(=O)NCc2ccccc2Cl)c(=O)c2ccccc21 | 15%[46.1 µM] | -24% | -11% | 21 | -2% | 11%[46.1 µM]
CN(C)c1ccc(CNc2nc(-c3ccco3)nn2C(=O)c2cccc([N+](=O)[O-])c2)cc1 | u | 40% | -10% | 66 | -9% | 4%[46.1 µM]
COc1ccc2c(=O)c(C(=O)NCCc3ccc(OC)c(OC)c3)c[nH]c2c1 | 7.3µM* | u | x | -4 | x | u
CCOC(=O)c1ccc(NC(=O)C2CCN(S(=O)(=O)Cc3ccccc3)CC2)cc1 | 7%[46.1 µM] | -10% | 1% | 19 | 8% | -6%[46.1 µM]
COc1ccc2c(CC(=O)Nc3ncc(C)s3)coc2c1 | u | 14% | -15% | -77* | u | 0%[46.1 µM]
COc1cccc(/C=C2\SC(=S)N(CCCC(=O)Nc3cc(C)on3)C2=O)c1 | -3%[46.1 µM] | 14% | -15% | 48 | -5% | -15%[46.1 µM]
O=C(NCCc1ccccc1)c1ccc(CSc2nc3cccnc3n2Cc2ccccc2)cc1 | x | -24% | -22% | -3 | -11% | -20%[46.1 µM]
COc1ccc2cc(C(N)=O)/c(=N\NC(=O)c3ccccc3)oc2c1 | x | 10% | x | 23 | x | x
COC(=O)c1ccc(OC)c(Cn2c(=O)n(-c3cccc(Cl)c3)c(=O)c3c2c2cc(C)ccc2n3C)c1 | -15%[46.1 µM] | -10% | 2% | 5 | -2% | 5%[46.1 µM]
O=C(O)c1ccc2nc(-c3cc4cc(Cl)ccc4oc3=O)[nH]c2c1 | x | 32% | -7% | -2 | 0% | 20%[46.1 µM]
CC(C)(C)C(=O)Cn1ncc(Br)c(Br)c1=O | x | u | x | -101* | x | x
CN(C)c1ccc(/C=C/c2cc(=O)[nH]c3ccccc23)cc1 | x | x | -18% | x | -13% | x
COc1ccc(-n2c(/C=C/c3cccc(C(F)(F)F)c3)nc3ccccc3c2=O)cc1Cl | x | -29% | -12% | 24 | -26% | -3%[46.1 µM]
CC1CCN(c2nc(CN3CCCCC3)nc3scc(-c4ccccc4)c23)CC1 | u | 32µM* | -24% | u | -15% | u
CCOC(=O)c1c(-c2ccc(C)o2)csc1NC(=S)NC(=O)c1ccccc1Br | -18% | -6% | -5% | 43 | -22% | 26%[14.3 µM]
Cc1nc(NC(=O)/C=C/c2ccc(Cl)cc2Cl)sc1C(=O)N(C)C | u | -4% | i | -61* | -6% | 14%
CNc1ccccc1C(C)(C)c1cc(-c2ccc(F)cc2)no1 | u | u | u | -85* | -24% | -14%
c1ccc(-c2ccc(-c3nc(-c4ccncc4)no3)cc2)cc1 | u | x | -12% | -72* | -5% | u
Cc1nc2ccc3nc(NC(=O)c4ccc5c(c4)OCCO5)sc3c2s1 | 14% | 18% | -4% | -106* | -4% | u
Cc1cc(NC(=O)Nc2cccc([N+](=O)[O-])c2)no1 | x | 9% | x | u | x | x
Cc1cccc(CSc2ncc(Cl)c(C(=O)Nc3sc4c(c3C(N)=O)CCCC4)n2)c1 | 17%[46.1 µM] | -14% | -25% | 6 | -26% | 1%[46.1 µM]
O=C(O)c1cc(N2C(=O)C=CC2=O)cc(N2C(=O)C=CC2=O)c1 | 10µM* | -19% | -19% | -16 | -19% | -20%
C=CCCN1C(=O)NC(c2ccccc2)C(C(C)=O)=C1C (stereo not drawn) | 29%[14.2 µM] | x | x | x | x | x
CCCCC(CC)CNC(=O)c1ccc2c(=O)n(CCOC)c(=O)[nH]c2c1 (stereo not drawn) | 2.8µM* | u | 1% | u | 12% | u
O=C(c1ccc(COc2ccccc2Cl)o1)N1CCN(Cc2ccc3c(c2)OCO3)CC1 | u | 35µM*! | i | 1 | -16% | u
SMILES | Marburg entry inh | FMDV inh | Vaccinia mCherry | HCMV inh | Vaccinia Venus | LASV entry inh
O=C(NCC1CCCO1)C(c1ccc(F)cc1)N(C(=O)Cn1nnc(-c2ccc(F)cc2)n1)c1cccc(O)c1 (stereo not drawn) | 10µM* | -27% | i | u | -14% | -1%
Cc1ccc(NC(=O)c2cccc(OCc3c(C)noc3C)c2)cc1S(=O)(=O)Nc1ccccc1Cl | -18% | 32% | -19% | -66* | -29% | u
O=C1CC(c2ccc(Cl)cc2)N=C(NC(=O)c2ccccc2)N1 (stereo not drawn) | x | -22% | -7% | -4 | -15% | -17%[46.1 µM]
CSc1nc(C(=O)NCc2nc(-c3cccc(NC(=O)c4ccccn4)c3)oc2C)cs1 | x | 14% | -13% | x | -2% | x
Cc1ccc(Nc2c3c(nc4nncn24)CCC3)cc1C | 5%[46.1 µM] | -27% | -31% | -88* | -13% | -10%[46.1 µM]
O=C(NC(CC1=CCCCC1)c1ccc2ccccc2c1)C(F)(F)F (stereo not drawn) | -17%[14.2 µM] | x | x | x | x | x
Cc1ccc(C)c(N2CCN(S(=O)(=O)c3cc(C(=O)Nc4ccc(Oc5ccccc5)cc4)ccc3F)CC2)c1 | x | -25% | u | -65* | -32% | 12%[46.1 µM]
Cc1ccc([C@H]2C[C@H](O)[C@@H](n3cc(-c4ccc(F)cc4)nn3)CN2CC2CCCCC2)cc1 | x | -6% | i | 5 | -22% | 28µM*
O=C(Nc1ccc(Cl)c(C(F)(F)F)c1)c1ccc2c(c1)CCN2S(=O)(=O)c1ccccc1 | u | -19% | u | -74* | u | u
Cn1nc(C(F)(F)F)c(-c2ccccc2)c1NC(=O)c1cccnc1 | x | -4% | x | -1 | x | x
CC(C)c1c(C(=O)NCC2(N3CCOCC3)CCCC2)cnn1-c1nccc(-c2cccs2)n1 | x | 8% | -13% | x | -8% | x
Cc1ccc2[nH]c(C)c(/C=C/c3cc[n+](C)cc3)c2c1 | 8.9µM* | -26% | u | -100* | 227% | 3.2µM*
COc1ccc2c(Sc3ccc(C)cc3)c(C(=O)NCC(C)c3ccccc3)[nH]c2c1 (stereo not drawn) | -1%[46.1 µM] | 27% | -27% | 11 | -24% | -6%[46.1 µM]
Cc1cc(NC(=O)COC(=O)c2c(C)nn(-c3ccccc3)c2C)no1 | u | -14% | x | -7 | x | 18µM*
COC(=O)c1cc2sccc2n1Cc1nc(-c2ccc(OC)cc2)oc1C | u | x | -15% | -61* | 0% | u
Cc1cc(C(=O)Nc2cccc(C(=O)O)c2)oc1C | u | u | -11% | 34 | -10% | 3.5µM*
S=c1[nH]nc(-c2ccc(Cl)cc2)n1-c1ccc(Cl)cc1 | 10% | -21% | -13% | 7 | -16% | 27%
